From the supplement of paper PMC12340641
Where a name gives a salt, the structure may show the parent alone.

Tests used:
[1] = target: IKZF1 (dCK*-IKZF1 fusion in HEK293FT) (UniProt Q13422); assay: inhibition of IKZF1 HTRF signal (DMSO = 0%, pomalidomide 10 uM = 100%); higher = lower IKZF1 protein level; conditions: compound concentration: 5 uM, overnight (~20 h)
Summary of the method: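 For percent inhibition of IKZF1 signal, each plate was normalised to vehicle and to a reference degrader. Cells were HEK293FT stably expressing an IKZF1 fusion, plated at 2000/well in 384-well format and treated overnight at 37 °C with 5 μM compound, one well each. Lysates were probed overnight with a commercial HTRF total-IKZF1 antibody kit, with the 665/620 nm ratio background-subtracted and vehicle and degrader fixed at 0% and 100%.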

[2] = test system: HEK293FT dCK*-only; assay: relative growth in counter assay (no AraC = 100%, AraC + DMSO = 0%); higher = more growth rescue independent of IKZF1; conditions: compound concentration: 5 uM; AraC concentration: 0.3 uM; overnight pretreatment + 4 days AraC
Summary of the method: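 HEK293FT cells carrying only an engineered kinase construct were plated at 300 per well (384-well) and given 5 μM compound 2 h later. Following overnight at 37 °C, a nucleoside suicide substrate (0.3 μM) plus medium was added for 4 days. Hoechst 33342-stained nuclei were imaged and counted on day 5, with 100% assigned to wells without suicide substrate and 0% to substrate plus vehicle on each plate.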

[3] = test system: HEK293FT dCK*-IKZF1; assay: relative growth recovery (pomalidomide 10 uM = 100%, DMSO = 0%); higher = more growth rescue (IKZF1 fusion degradation); conditions: compound concentration: 5 uM; AraC concentration: 0.3 uM; overnight pretreatment + 4 days AraC
Summary of the method: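 HEK293FT cells stably expressing a dCK*-IKZF1 fusion (300/well, 384-well) received 5 μM compound 2 h after seeding. After overnight at 37 °C they received a nucleoside suicide substrate at 0.3 μM plus medium for 4 days. On day 5, Hoechst 33342-stained nuclei were counted by whole-well imaging. Growth recovery was normalised per plate to a reference degrader (100%) and vehicle (0%); values are means of duplicates run on different days.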

Chain of IKZF1 (dCK*-IKZF1 fusion in HEK293FT) (Q13422 whole entry, looked up, the tested form may be a part): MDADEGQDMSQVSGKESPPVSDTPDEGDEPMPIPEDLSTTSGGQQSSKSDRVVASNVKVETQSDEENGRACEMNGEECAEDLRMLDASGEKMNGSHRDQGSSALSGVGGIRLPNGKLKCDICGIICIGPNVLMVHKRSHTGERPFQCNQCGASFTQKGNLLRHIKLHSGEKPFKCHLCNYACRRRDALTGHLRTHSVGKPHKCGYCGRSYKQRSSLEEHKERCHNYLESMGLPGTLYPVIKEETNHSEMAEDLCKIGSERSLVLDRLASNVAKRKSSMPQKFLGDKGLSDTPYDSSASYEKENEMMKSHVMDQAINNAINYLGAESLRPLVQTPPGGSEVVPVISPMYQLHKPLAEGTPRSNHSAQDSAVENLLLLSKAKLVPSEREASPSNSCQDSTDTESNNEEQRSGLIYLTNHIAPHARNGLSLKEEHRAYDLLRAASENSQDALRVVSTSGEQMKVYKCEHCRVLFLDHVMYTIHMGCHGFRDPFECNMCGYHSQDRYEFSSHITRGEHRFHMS

Compound | inhibition of IKZF1 HTRF signal [1] | relative growth in counter assay [2] | relative growth recovery [3]
O=c1[nH]c2ccccc2n1C1CCN(CCOc2ccccc2)CC1 [oxiperomide] | 23.7% | -11.6% | 2.25%
Cc1cc(C)nc(NS(=O)(=O)c2ccc(N)cc2)n1 | -24.1% | 2.2% | -1.69%
CCN(CC)CCOc1ccccc1C(=O)CCc1ccccc1 [etafenone] | 11% | 2.17% | -1.08%
CCCCCCCCCCCCCCCC[N+](C)(C)CCN(Cc1ccc(OC)cc1)c1ncccn1 [thonzonium bromide] | 21% | -31% | -10.3%
O=C(NCCO[N+](=O)[O-])c1cccnc1 | -26.3% | -5.9% | -1.74%
CCC1/C=C(\C)CC(C)CC(OC)C2OC(O)(C(=O)C(=O)N3CCCCC3C(=O)OC(/C(C)=C/C3CCC(O)C(OC)C3)C(C)C(O)CC1=O)C(C)CC2OC (stereo unspecified) [Ascomycin (FK520)] | 4.12% | 22.2% | 13.5%
CCN(CC)C(=S)SSC(=S)N(CC)CC | -34.2% | -35.6% | -12.6%
CCN(CCCCCOCC(=O)N[C@H](C(=O)N1C[C@H](O)C[C@H]1C(=O)N[C@@H](C)c1ccc(-c2scnc2C)cc1)C(C)(C)C)CCOc1ccc(C(=O)c2c(-c3ccc(O)cc3)sc3cc(O)ccc23)cc1 | 3.72% | 13.8% | 11%
CCCCC(F)(F)C(=O)CC[C@H]1[C@H](O)CC(=O)[C@@H]1CCCCCCC(=O)O [Lubiprostone] | -43.7% | -3.38% | -1.27%
Oc1c(Br)cc(Br)c2cccnc12 | 1.09% | -4.45% | -2.54%
CCN(CC)CCCC(C)Nc1nc(C)cc(Nc2ccc3nc(C)cc(N)c3c2)n1 (stereo unspecified) | -45.1% | -7.4% | 0.345%
CC(C)[C@H]1c2ccc(F)cc2CC[C@@]1(CCN(C)CCCc1nc2ccccc2[nH]1)OC(=O)C1CC1 | -25.9% | -31.9% | -9.29%
CCCCC1C(=O)N(c2ccccc2)N(c2ccc(O)cc2)C1=O (stereo unspecified) | -36.3% | -34.9% | -12.7%
O=C(OOC(=O)c1ccccc1)c1ccccc1 | -35.6% | -0.7% | 1.32%
Clc1ccccc1C(c1ccccc1)(c1ccccc1)n1ccnc1 | -36.9% | 5.96% | 2.19%
O=C1Nc2cc(Br)ccc2/C1=C1/Nc2ccccc2/C1=N\O [3-inhibitor] | -34.6% | -10.1% | -4.43%
C=CCNc1c(O)cc2c(O)c1C[C@@H](C)C[C@H](OC)[C@H](O)[C@@H](C)/C=C(\C)[C@H](OC(N)=O)[C@@H](OC)/C=C\C=C(/C)C(=O)N2 [Retaspimycin (Hydrochloride)] | -31% | -34.5% | -10.9%
Cc1cc(Nc2ncc(Cl)c(Nc3ccccc3S(=O)(=O)C(C)C)n2)c(OC(C)C)cc1C1CCN(CC(=O)NCCOCCOCCOCCOCCOCCNc2cccc3c2C(=O)N(C2CCC(=O)NC2=O)C3=O)CC1 (stereo unspecified) | 54.5% | 6.9% | 64.6%
CCN(CC)CCOc1ccc2c(c1)C(=O)c1cc(OCCN(CC)CC)ccc1-2 | -2.01% | -26.5% | -8.99%
CC(C)(C)C1CCc2c(sc(NC(=O)c3ccco3)c2C(=O)O)C1 (stereo unspecified) | -23.8% | -8.81% | -0.515%
NC(=O)c1nnn(Cc2cc(Cl)c(C(=O)c3ccc(Cl)cc3)c(Cl)c2)c1N [carboxyamidotriazole] | -49.1% | -4.77% | -2.6%
Nc1ncc(Cc2ccc(Br)cc2)s1 | -28.6% | -1.27% | -1.02%
CCOC(=O)Nc1nc2ccccc2[nH]1 | -22.3% | 2.38% | -1.88%
CCc1c2c(nc3ccc(OC(=O)N4CCC(N5CCCCC5)CC4)cc13)-c1cc3c(c(=O)n1C2)COC(=O)[C@]3(O)CC [Irinotecan HCl] | -17.6% | -35.4% | -15.1%
CC1(C)C(=O)N=C2C1=C(O)C(=O)c1ccccc12 | 80% | -34.8% | -12.4%
COc1ccccc1NC(=O)OCC1CCN(C(=O)OC(C)(C)C)CC1 | -21.9% | -0.54% | 0.27%
Nc1ncnc2c1c(-c1cnc3[nH]ccc3c1)nn2C1CCCC1 | -13.8% | -33.6% | -11.3%
